These results are taken from PubChem BioAssay (Tox21).

Experiment [1] is described as follows: qHTS assay to identify small molecule antagonists of the thyroid receptor (TR) signaling pathway - cell viability counter screen (AID 743064). Note: nearly all actives have a fitted effect of over 50% in size. Note: potency is the fitted concentration of half-maximal effect. The method in brief: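 Same-well viability check: GH3.TRE-Luc cells stimulated with 1 nM T3 alongside test compound for 23.5 h, followed by CellTiter-Fluor fluorescence.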
(In general: In qHTS, concentration-response curves come from the screen itself.)

Experiment [2] is described as follows: qHTS assay to identify small molecule antagonists of the thyroid receptor (TR) signaling pathway (AID 743065). Note: nearly all actives have a fitted effect of over 55% in size. Note: potency is the fitted concentration of half-maximal effect. The method in brief: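 Antagonism measured as loss of luciferase signal in GH3 cells stably carrying a TRE-luciferase reporter, co-treated with compound and T3 (1 nM final) for 23.5 h at 37 C. Viability was read in the same well by CellTiter-Fluor.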

Experiment [3] deals with thyroid hormone receptor (rat, GH3 cells). Briefly: qHTS assay to identify small molecule agonists of the thyroid receptor (TR) signaling pathway (AID 743066; calls by dose curve).
Experiment [4] is described as follows: qHTS assay to identify small molecule antagonists of the estrogen receptor alpha (ER-alpha) signaling pathway - cell viability counter screen (AID 743074; calls by dose curve;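 note: HEK293 cells carrying ER-alpha-UAS-bla reporter stimulated with 17beta-estradiol; nearly all actives have a fitted effect of over 45% in size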).
Experiment [5] addresses Estrogen receptor (Homo sapiens) (UniProt P03372). Description: qHTS assay to identify small molecule agonists of the estrogen receptor alpha (ER-alpha) signaling pathway (AID 743075; calls by dose curve;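 note: HEK293 GripTite cells with ER-alpha and UAS-driven beta-lactamase reporter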).
The target is the same in experiment [6]. Briefly: qHTS assay to identify small molecule agonists of the estrogen receptor alpha (ER-alpha) signaling pathway using the BG1 cell line (AID 743079). Note: nearly all actives have a fitted effect of over 20% in size. Note: potency is the fitted concentration of half-maximal effect.
Experiment [7] in a line: qHTS assay to identify small molecule antagonists of the estrogen receptor alpha (ER-alpha) signaling pathway using the BG1 cell line (AID 743080; calls by dose curve;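 note: BG1 cells stimulated with 17beta-estradiol alongside compound; series mostly up to about 70 µM; nearly all actives have a fitted effect of over 25% in size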). The method in brief: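 Luminescence from a 4×ERE-luciferase reporter in BG1-Luc-4E2 cells served as read-out. Cells, pre-cultured 5 days in stripped-serum phenol-red-free medium, were exposed to compound with 17beta-estradiol co-stimulation for 21.5 h at 37 C.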

Experiment [8] in a line: qHTS assay to identify small molecule antagonists of the estrogen receptor alpha (ER-alpha) signaling pathway using the BG1 cell line - cell viability counter screen (AID 743081).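 Note: compound given together with 17beta-estradiol as the ER stimulus; nearly all actives have a fitted effect of over 45% in size.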 Note: potency is the fitted concentration of half-maximal effect.
Another experiment deals with Aromatase (Homo sapiens) (UniProt P11511). Briefly: qHTS assay to identify aromatase inhibitors (AID 743083). Note: nearly all actives have a fitted effect of over 55% in size. Note: potency is the fitted concentration of half-maximal effect.
Experiment [9] deals with Estrogen receptor (Homo sapiens) (UniProt P03372). Description: qHTS assay to identify small molecule antagonists of the estrogen receptor alpha (ER-alpha) signaling pathway (AID 743069; active = well fitted curve in the direction sought with a large enough effect in the signal ratio in the repeat runs, not every such curve was filed as active; the % refers to the signal ratio). The method in brief:
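ER-alpha-UAS-bla GripTite HEK293 line; 2% charcoal-stripped FBS overnight; plated, 4 hr 37C/5% CO2; cpd in DMSO + 17beta-estradiol, 18 hr 37C; LiveBLAzer B/G FRET substrate 2 hr RT; fluorescence intensity.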

Records with an inconclusive call do not appear. Calls of active or inactive are those of the source. Unless noted, calls come from the whole dose curve; as a rule, active = well fitted curve in the direction sought with a large enough effect in the repeat runs; inconclusive = weak or mixed curves; inactive = no such curve, though single readings can be large; an effect the other way counts as inactive or inconclusive.

Sequence of Aromatase (Homo sapiens) (P11511 whole entry, looked up): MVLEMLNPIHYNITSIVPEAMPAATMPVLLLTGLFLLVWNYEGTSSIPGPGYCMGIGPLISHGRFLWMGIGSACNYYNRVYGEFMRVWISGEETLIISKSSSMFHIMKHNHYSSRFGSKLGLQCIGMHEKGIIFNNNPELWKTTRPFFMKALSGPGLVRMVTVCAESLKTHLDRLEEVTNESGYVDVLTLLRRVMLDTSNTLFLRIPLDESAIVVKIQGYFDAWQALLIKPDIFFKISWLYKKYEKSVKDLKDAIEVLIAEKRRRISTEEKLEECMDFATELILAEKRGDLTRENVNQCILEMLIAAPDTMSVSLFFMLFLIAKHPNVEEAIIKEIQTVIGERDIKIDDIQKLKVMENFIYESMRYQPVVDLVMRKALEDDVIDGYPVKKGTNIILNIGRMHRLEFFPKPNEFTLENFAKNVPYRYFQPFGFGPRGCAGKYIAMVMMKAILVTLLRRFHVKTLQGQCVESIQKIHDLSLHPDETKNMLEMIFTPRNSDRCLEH
Sequence of Estrogen receptor (Homo sapiens) (P03372 whole entry, looked up): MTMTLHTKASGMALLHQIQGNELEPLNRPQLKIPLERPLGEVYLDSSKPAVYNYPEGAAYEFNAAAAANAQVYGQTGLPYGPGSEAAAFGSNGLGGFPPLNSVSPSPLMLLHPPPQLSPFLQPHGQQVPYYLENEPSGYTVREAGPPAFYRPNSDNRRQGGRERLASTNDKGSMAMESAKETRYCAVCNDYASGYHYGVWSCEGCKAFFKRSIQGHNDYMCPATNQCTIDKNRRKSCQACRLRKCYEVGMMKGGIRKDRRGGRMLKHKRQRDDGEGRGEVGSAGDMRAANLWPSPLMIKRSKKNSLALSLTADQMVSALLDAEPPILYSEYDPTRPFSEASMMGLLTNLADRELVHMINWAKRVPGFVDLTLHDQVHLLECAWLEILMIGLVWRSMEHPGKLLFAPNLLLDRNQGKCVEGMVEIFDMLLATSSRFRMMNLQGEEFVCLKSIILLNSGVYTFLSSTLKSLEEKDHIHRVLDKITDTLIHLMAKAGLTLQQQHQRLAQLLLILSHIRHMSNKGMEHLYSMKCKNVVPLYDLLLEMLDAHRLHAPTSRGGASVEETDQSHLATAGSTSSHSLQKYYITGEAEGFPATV

For the molecule `[Cl][Nd]([Cl])[Cl]`, the Potency entry in experiment [1], in experiment [2], in experiment [3], in experiment [4], in [5] and in experiment [6] was “inactive” in each case. The Potency entry (in [7]; in experiment [8]; with Aromatase (Homo sapiens)) was “inactive” in each case.
As to `O=C(O)CCS`, the Potency entry in experiment [1], in experiment [2], in experiment [3], in [4], in experiment [5] and in experiment [6] was “inactive” each time. In addition, the Potency entry (in [7]; in [8]; with Aromatase (Homo sapiens)) was “inactive” in each case.
In the case of `CC(C)(O)CCc1ccccc1`, the Potency entry in [1], in experiment [2], in experiment [3], in experiment [4], in experiment [5] and in experiment [6] was “inactive” throughout. In addition, the Potency entry (in experiment [7]; in experiment [8]; with Aromatase (Homo sapiens)) was “inactive” throughout.
As to `CCCCC(CC)COS(=O)(=O)O` (centres undefined), the Potency result in [1], in experiment [2], in experiment [3], in [4], in experiment [5] and in [6] was “inactive” in each case. Moreover, the Potency entry (in experiment [7]; in experiment [8]; with Aromatase (Homo sapiens)) was “inactive” throughout.
Turning to `CCC(=O)OCc1ccc(OC)cc1`, the Potency entry in experiment [1], in experiment [2], in experiment [3], in [4] and in experiment [8] was “inactive” each time.
Consider `CCC(CO)(CO)CO`, for which the Potency result in [1], in [2], in [3], in experiment [4], in experiment [5] and in [6] was “inactive” each time. In addition, the Potency result (in [7]; in [8]; with Aromatase (Homo sapiens)) was “inactive” throughout.
`CCCCCCCCCCCCCCCCCC(=O)OCC(CC)CCCC` (centres undefined): the Potency result (in [1]; in experiment [2]; in experiment [3]; in [8]; with Aromatase (Homo sapiens)) was “inactive” each time.
For the molecule `CC(=O)OC(C)C[N+](C)(C)C` (centres undefined), the Potency result in experiment [1], in experiment [9], in [4], in experiment [5], in experiment [6] and in experiment [7] was “inactive” throughout. Besides, the Potency entry (in [8]; with Aromatase (Homo sapiens)) was “inactive” in each case.
Consider `CCO[Si](C)(CCCOCC1CO1)OCC` (centres undefined), for which the Potency result in experiment [1], in experiment [3], in experiment [9], in [4], in [5] and in [6] was “inactive” each time. Also, the Potency result (in [7]; in experiment [8]; with Aromatase (Homo sapiens)) was “inactive” in each case.
Turning to `Cc1cccc(C)c1NC(=O)c1cc(S(N)(=O)=O)c(Cl)cc1O`, the Potency entry (in experiment [1]; in experiment [2]; in experiment [3]; in [8]; with Aromatase (Homo sapiens)) was “inactive” each time.
Take `Cc1cc(CCC(=O)OCCOCCOCCOC(=O)CCc2cc(C)c(O)c(C(C)(C)C)c2)cc(C(C)(C)C)c1O`: the Potency entry (in experiment [1]; in experiment [3]; in [4]; in [8]; with Aromatase (Homo sapiens)) was “inactive” each time.
Turning to `CCN(Cc1cccc(S(=O)(=O)O)c1)c1ccc(C(=C2C=CC(=[N+](CC)Cc3cccc(S(=O)(=O)O)c3)C=C2)c2ccc(O)cc2S(=O)(=O)[O-])cc1`, the Potency in [1] was 37.1 µM (active); in [8] it was 33.1 µM (active); with Aromatase (Homo sapiens), 18.6 µM (active). Moreover, the Potency result in experiment [9] and in experiment [5] was “inactive” in each case.
As to `CNS(=O)(=O)c1cc(C(=O)N2CCC(CCN3C4CCC3CC(n3c(C)nc5ccccc53)C4)(c3cccc(F)c3)CC2)c(Cl)cc1F` (centres undefined), the Potency in experiment [1] was 54.5 µM (active); in experiment [2], 48.6 µM (active); in the experiment with Aromatase (Homo sapiens), 68.6 µM (active). The Potency entry in experiment [4] and in [8] was “inactive” throughout.
Regarding `Nc1cccc2c(N)cccc12`, the Potency entry in experiment [1], in experiment [2], in experiment [3], in [5] and in experiment [7] was “inactive” each time.
Consider `FC(F)(F)C(F)(F)C(F)(F)C(F)(F)CCI`, for which the Potency entry (in experiment [1]; in [4]; in experiment [5]; in [7]; in experiment [8]; with Aromatase (Homo sapiens)) was “inactive” throughout. In experiment [6], the Potency is 27.9 µM (active).
As for `O=C(O)c1cc(Cl)cc(Cl)c1O`, the Potency entry (in [1]; in [3]; in experiment [4]; in experiment [8]; with Aromatase (Homo sapiens)) was “inactive” in each case.
